SW480 rerep – inducers of DNA re-replication in SW480 colon cancer cells; SW480 DNA re-replication, Hoechst DNA content imaging, 48 h; Potency, µM (titrated, usually from 46.1 µM), without a hit: at the highest dose re-replication activation, actives largely listed as activators; actives 1.8% (n = 340,000); note: potency is the fitted concentration of half-maximal effect; % of control where 0% means no effect; nearly all actives have a fitted effect of over 55% in size
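Hoechst fluorescence of nuclei (405 nm excitation, 500-530 nm emission) measured by plate-scanning imager after 48 hr compound exposure at 37 C; re-replication scored as increased number of nuclei with elevated intensity.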
MCF10A rerep – induces DNA re-replication in MCF 10a normal breast cells; MCF 10A DNA re-replication, Hoechst nuclear intensity, 48 h; Potency, µM (doses to about 46.1 µM), for inactives: top-dose activity, positive = re-replication, actives largely listed as activators; actives 2.9% (n = 350,000); note: potency is the fitted concentration of half-maximal effect; % of control where 0% means no effect; nearly all actives have a fitted effect of over 50% in size
IL1B secr inh – blocks inflammasome-driven IL-1 beta release. THP-1 LPS/ATP IL-1B secretion, AlphaLISA, 16 h; hits give low values. activity change, % at 57.5 µM. actives 4.7% (n = 360,000). AID 743279; in the data active = activity change below about -50%; inconclusive = mostly about -30% to -49%; note: % is set by controls: 0 for no effect and ±100 for the full control effect
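Secreted IL-1B measured by AlphaLISA bead assay after 16 h compound exposure of THP-1 cells; compounds (final up to 57.5 uM) added 1 h before LPS (250 ng/mL) and ATP (1.25 mM) stimulation; lower signal means less secretion.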
Vif-A3F inh – blocks the Vif interaction with APOBEC3F; HeLa A3F-eYFP + Vif (tagged APOBEC3F with the HIV-1 protein that degrades it), YFP fluorescence increase; actives 0.2% (n = 390,000); Potency, µM (doses to about 46.1 µM), for inactives: top-dose activity, negative = active; note: potency is the fitted concentration of half-maximal effect; % of control where 0% means no effect; nearly all actives have a fitted effect of over 65% in size
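HeLa cells stably expressing Vif plus C-terminally eYFP-tagged A3F were seeded, incubated overnight at 37 deg C, dosed with compound, incubated overnight again at 37 deg C. Yellow fluorescence (Ex 488/Em 500-530) reported blocked Vif-mediated A3F-eYFP degradation.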
Vif-APOBEC3G blk – inhibitors of Vif-APOBEC3G interaction; Q9HC16; Potency, µM (top dose mostly 46.1 µM), for the others: at the highest dose activity, negative = active, usual class: inhibitors; HeLa A3G-eYFP + Vif (tagged APOBEC3G with the HIV-1 protein that degrades it), YFP fluorescence, overnight; actives 0.076% (n = 410,000); note: potency is the fitted concentration of half-maximal effect; % is set by controls: 0 for no effect and ±100 for the full control effect; nearly all actives have a fitted effect of over 60% in size
Target sequence (Q9HC16 whole entry, looked up): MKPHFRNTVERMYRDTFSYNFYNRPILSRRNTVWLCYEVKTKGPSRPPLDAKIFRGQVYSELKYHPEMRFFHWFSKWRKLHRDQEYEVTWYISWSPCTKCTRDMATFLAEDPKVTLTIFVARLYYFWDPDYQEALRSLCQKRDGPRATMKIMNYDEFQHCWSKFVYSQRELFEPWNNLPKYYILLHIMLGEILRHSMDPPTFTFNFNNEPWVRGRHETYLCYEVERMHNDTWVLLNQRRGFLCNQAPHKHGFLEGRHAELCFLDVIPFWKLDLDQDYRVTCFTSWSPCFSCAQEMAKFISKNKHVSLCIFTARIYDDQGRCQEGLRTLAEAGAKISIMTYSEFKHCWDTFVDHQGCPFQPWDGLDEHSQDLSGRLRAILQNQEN
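HeLa cells stably expressing Vif and C-terminally eYFP-tagged A3G, seeded overnight at 37 deg C, then exposed to compound by pintool overnight at 37 deg C. Rise in yellow fluorescence (Ex 488/Em 500-530, Acumen) marks blocked Vif-driven A3G degradation.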
Giardia kill – Giardia lamblia killing. Giardia lamblia trophozoite viability. activity change, % at 7.66 µM, hits read low. actives 0.15% (n = 340,000); in the data active = activity change below about -80%; inconclusive = between about -30% and that limit;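 note: parasites exposed to compound for two days anaerobically before the ATP read; % is set by controls: 0 for no effect and ±100 for the full control effect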
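Anaerobic 48 hrs incubation at 37 deg C of 100 trophozoites/well with test compounds; ATPLite 1-Step luminescence, 15-30 min RT, reports cellular ATP as viability.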
Starred values were filed as active, the others as inactive; ? = inconclusive; · = no result shown. An excerpt weighted towards active compounds, which were near 6.9% of everything screened. Unless noted, calls come from the whole dose curve; as a rule, active = well fitted curve in the direction sought with a large enough effect; inconclusive = small, poorly fitted or top-dose-only effect, or another doubt; inactive = no such curve, though single readings can be large; an effect the other way counts as inactive or inconclusive.

SMILES	SW480 rerep	MCF10A rerep	IL1B secr inh	Vif-A3F inh	Vif-APOBEC3G blk	Giardia kill
CC[n+]1c(/C=C/N(C)c2ccccc2)oc2ccc(F)cc21	?	?	-10	?	4µM*	21
Cc1c(C(=O)NCc2ccccc2CN2CCCC2)oc2ccc(F)cc12	61%	?	-1	-8%	0%	15
C=CCC[C@H](CCCCC)OC(=O)/C=C/[C@H](O)[C@@H](O)C[C@H](O)CC=C	·	·	-21	·	·	·
O=C(C1CCN(Cc2ccc(Cl)cc2)CC1)N1CCN(C(c2ccccc2)c2ccccc2)CC1	?	?	-53*	?	-22%	-22
COc1ccc(NC(=O)c2cccc(OC(F)F)c2)cc1Cl	-1%	4%	-19	-7%	0%	11
CCCCc1ccc(NC(=O)CN(C)CC(=O)Nc2ccccc2Cl)cc1	?	?	-74*	-3%	1%	13
CCc1nnc(N/N=C/c2c(F)cccc2Cl)n1N	16%	15%	-4	4%	0%	-16
Cc1cccc(/C=C/c2onc(C)c2[N+](=O)[O-])n1	?	7.3µM*	-97*	3%	-7%	-1
CN(C)/C=C/C(=O)c1ccccc1OCc1cnc(Cl)s1	?	18µM*	22	-5%	1%	?
Cc1cc(NO)c(C(C)C)cc1N=O	20%	?	-85*	1%	-2%	-2
O=[N+]([O-])c1ccc(NN=Cc2cccc([N+](=O)[O-])c2)cc1	25%	23µM*	?	?	-1%	7
Cc1ccc(CNc2ccc(O)cc2)cc1	?	?	-95*	2%	3%	?
N#CNC(=Nc1cccc(Cl)c1)Oc1ccccc1	3%	17%	0	-3%	0%	-6
CCc1ccc(C(=O)c2cn(CC(=O)NCCc3ccc(OC)c(OC)c3)c3nc(C)ccc3c2=O)cc1	·	·	·	-1%	-4%	·
CCc1c(C)[nH]c2nc3ccccc3n2c1=O	-13%	3%	43	1%	-13%	7
O=C(NCC1CCCN(Cc2cccc(C(F)(F)F)c2)C1)c1ccc(F)cc1 (centres undefined)	?	6%	-24	-2%	3%	7
CC1(C)CC(=O)C(C=Nc2cc(C(=O)c3ccccc3)ccc2N)=C(O)C1	13%	?	-10	28µM*	-23%	-15
CCCN(CC(=O)Nc1cc(Cl)ccc1Cl)C(=O)/C=C/c1cc(OC)ccc1OC	?	21µM*	-6	-3%	1%	14
CCOc1ccc(-n2cc(-c3ccccc3)c3c(N4CCOCC4)ncnc32)cc1	2%	?	-88*	-14%	0%	3
Cc1ccc(C(=O)CC(=O)c2ccccc2C)c(O)c1	11%	?	67	-7%	1%	-6
CCN1CSC(=S)N(Cc2ccc(OC)cc2)C1	?	?	25	?	?	-10
COc1ccc(C(=O)c2ccc(OC)cc2O)c(O)c1	0%	11%	-16	-9%	-10%	-1
CCOc1ccc(C2C=C(c3ccccc3)Nc3nnnn32)cc1 (centres undefined)	0%	27%	16	2%	-3%	-9
COc1ccccc1-c1cc2nc(NCCc3ccc(S(N)(=O)=O)cc3)ccn2n1	·	·	-68*	·	-19%	·
O=[N+]([O-])c1ccccc1C=NNC(=S)NN=Cc1ccccc1[N+](=O)[O-]	21µM*	18µM*	-7	0%	?	-12
SMILES	SW480 rerep	MCF10A rerep	IL1B secr inh	Vif-A3F inh	Vif-APOBEC3G blk	Giardia kill
CN1CCC(OC(=O)Cc2ccc(Cl)cc2)CC1	15µM*	-2%	12	2%	4%	-2
COc1ccc2[nH]c(C)c(CCNC(=S)Nc3cccc(C)c3)c2c1	?	-4%	-7	-1%	1%	12
O=C(CCCN1C(=O)/C(=C\c2ccccc2)SC1=S)N1CCOCC1	?	?	-84*	2%	0%	-18
S=C(NCc1ccco1)Nc1ccc(Cl)c(Cl)c1	-4%	0%	-101*	-22%	-12%	11
Cc1cccc2[nH]c3c(N4CCC5(CC4)OCCO5)ncnc3c12	?	?	-20	-2%	-18%	5
CCOc1ccc(CC(=O)N/N=C(\C)c2cccnc2)cc1OCC	2%	21µM*	9	3%	1%	8
CC(Oc1cccc(Cl)c1)C(=O)Nc1cc(S(=O)(=O)N2CCOCC2)ccc1N1CCCC1 (centres undefined)	-1%	4%	4	0%	0%	-16
CCOC(=O)c1cnc2ccc(OCC)cc2c1NCc1ccccc1OC	27%	?	-89*	7%	-5%	-15
CCc1cccc(C)c1NC(=O)c1cc(S(=O)(=O)NCc2ccccc2Cl)ccc1F	·	·	·	3%	-1%	·
Oc1ccc(Cl)cc1CNC1CCCCC1	2%	?	?	-4%	2%	-3
COc1cc(CNc2cccc3[nH]c(C(F)(F)F)nc23)cc(OC)c1	-26%	?	41	-10%	-17%	-15
Cc1cc(CN2CCCC(CNC(=O)c3ccc(F)cc3)C2)cc(C)c1O (centres undefined)	?	23µM*	?	-14%	-4%	-5
O=C(c1cc(S(=O)(=O)N2CCC3(CC2)OCCO3)ccc1F)N1CCCCC1	-3%	0%	-60*	8%	-6%	1
CNc1ccc(Br)cc(C(=O)/C=C/c2ccc3c(c2)OCO3)c1=O	?	?	-100*	?	?	-7
O=C(c1ccc(C#CC2(O)CCCCC2)cc1)N1CCN(Cc2ccccc2)CC1	0%	7%	-11	-1%	2%	12
CC(Oc1cc(F)ccc1[N+](=O)[O-])C(=O)Nc1ccc(S(=O)(=O)N2CCCC2)cc1 (centres undefined)	16µM*	21µM*	-16	1%	-11%	-15
CCCN(C(=O)c1cc(S(=O)(=O)N2CCc3ccccc32)cn1C)c1ccc(OCC)cc1	·	·	·	9%	4%	·
